# Source: PubChem
# Shown are actives, neighbours in structure and some others; about 3% of the full set was active somewhere.
# TR SRC2 fluor cs: Total Fluorescence Counterscreen for Inhibitors of the Interaction of Thyroid Hormone Receptor and Steroid Receptor Coregulator 2 | Potency, µM (titrated, usually from 106 µM) | 280,000 tested, 0.29% active | TRb/SRC2 Texas Red total fluorescence interference | AID 1479, 2009; active means well fitted curve in either direction with a large enough effect; inconclusive means small, poorly fitted or top-dose-only effect
#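 Human TRb ligand-binding domain at 0.6 uM with 20 nM Texas Red SRC2 peptide in Tris buffer containing 1 uM T3 and 5% DMSO, incubated with compound 5 h at ambient temperature. Total fluorescence (555/632 nm) calculated as parallel + 2 × perpendicular.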
# TRb SRC2 PPI: qHTS for Inhibitors of the Interaction of Thyroid Hormone Receptor and Steroid Receptor Coregulator 2; TRbeta-SRC2 peptide binding, fluorescence polarization; receptor liganded with 1 µM T3; Potency, µM (highest dose often 106 µM), hits mostly inhibitors; 280,000 tested, 0.065% active; further: nearly all actives have a fitted effect of over 50% in size
# Target sequence (P10828 whole entry, looked up): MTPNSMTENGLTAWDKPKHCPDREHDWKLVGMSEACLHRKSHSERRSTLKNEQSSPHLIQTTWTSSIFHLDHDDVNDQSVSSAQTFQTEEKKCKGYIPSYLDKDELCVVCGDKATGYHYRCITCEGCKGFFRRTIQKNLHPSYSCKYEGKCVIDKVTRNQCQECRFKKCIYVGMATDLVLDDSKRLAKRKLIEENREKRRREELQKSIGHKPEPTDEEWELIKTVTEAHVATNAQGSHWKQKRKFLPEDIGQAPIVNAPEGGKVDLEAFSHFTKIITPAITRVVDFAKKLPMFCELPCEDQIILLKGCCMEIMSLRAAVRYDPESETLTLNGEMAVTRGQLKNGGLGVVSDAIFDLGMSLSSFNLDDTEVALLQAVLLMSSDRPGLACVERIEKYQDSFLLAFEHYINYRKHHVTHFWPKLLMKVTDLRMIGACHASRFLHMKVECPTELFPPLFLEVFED
#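 Decrease in fluorescence polarization of 20 nM Texas Red SRC2 coactivator peptide flagged inhibition of its binding to 0.6 uM TRb LBD; 1 uM T3 included, incubation 5 hr, ex 555/em 632 nm.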
# Tau fibril FP: qHTS for Inhibitors of Tau Fibril Formation, Fluorescence Polarization; Microtubule-associated protein tau (Homo sapiens), P10636; K18 P301L tau heparin fibrillization, Alexa594 FP, 6 h; Potency, µM (series often up to 57.7 µM), hits mostly inhibitors; 280,000 tested, 0.39% active; AID 1468, 2008; further: nearly all actives have a fitted effect of over 55% in size
# Target sequence (P10636 561-689 P618L limits assumed): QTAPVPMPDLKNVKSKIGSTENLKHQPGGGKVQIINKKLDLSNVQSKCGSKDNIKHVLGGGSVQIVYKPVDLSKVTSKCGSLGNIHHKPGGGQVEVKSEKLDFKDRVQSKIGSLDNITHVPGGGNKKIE
#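 Heparin (20 uM) drove fibril formation of recombinant tau K18 P301L, 15 uM unlabeled with 0.24 uM Alexa 594 label, for 6 hr at 37 C in 100 mM sodium acetate pH 7. Fluorescence polarization (555/632 nm) read 1 hr after 30 uM ThT.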
# Tau ThT inhib: qHTS for Inhibitors of Tau Fibril Formation, Thioflavin T Binding | Potency, µM (series often up to 57.4 µM), hits mostly inhibitors | recombinant tau K18 P301L, heparin-induced fibrillization, ThT fluorescence | 270,000 tested, 2.1% active | AID 1460, 2008 | Microtubule-associated protein tau (Homo sapiens), P10636; further: nearly all actives have a fitted effect of over 55% in size
#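 In this qHTS, human K18 P301L tau is incubated with compound and heparin for 6 hr at 37 C, and Thioflavin T fluorescence then reports fibril load.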
# Tau fluor counter: Counterscreen qHTS for Inhibitors of Tau Fibril Formation, Fluorescence Polarization; tau K18 P301L (four-repeat tau fragment) Alexa594 fluorescence, heparin fibrillization; Potency, µM (titrated, usually from 57.7 µM); 280,000 tested, 0.93% active; further: nearly all actives have a fitted effect of over 55% in size
#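 Human K18 P301L tau (15 uM unlabeled plus 0.24 uM Alexa 594-labeled, final) in 100 mM sodium acetate pH 7 was mixed with compound and 20 uM heparin and incubated 6 hr at 37 C.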
# Numbers stand for hits; - = inactive; ? = inconclusive; . = not tested or not shown; ! = not confirmed by another sample; [ ] = remark or other dose. Unless noted, the call rests on the fitted dose curve; in most records, active means well fitted curve in the direction sought with a large enough effect; inconclusive means small, poorly fitted or top-dose-only effect, or another doubt; inactive means no such curve, though single readings can be large; an effect the other way counts as inactive or inconclusive.
SMILES,TR SRC2 fluor cs,TRb SRC2 PPI,Tau fibril FP,Tau ThT inhib,Tau fluor counter
CC1=NCCc2c1[nH]c1cc(O)ccc21,-,-,-,?,18µM![quencher]
Nc1cc2nc3ccccc3nc2cc1N,-,-,?,10µM,?
CC(C)=C[C@@H]1[C@@H](C(=O)OCN2C(=O)C3=C(CCCC3)C2=O)C1(C)C,-,-,.,.,.
Oc1ccc(/C=N/NP(=S)(c2ccccc2)c2ccccc2)c(O)c1O,-,-,?,25µM,?
CCN(CC)c1ccc(N=Cc2c(O)n(-c3ccccc3C)c(=O)[nH]c2=O)cc1,-,-,-,20µM,-
Cc1ccc(/C=C2/C(=O)NC(=O)N(CCc3ccc(F)cc3)C2=O)o1,-,-,-,?,-
CCOP(=O)(OCC)Oc1ccc2c(C)c(Cl)c(=O)oc2c1,-,-,.,.,.
Cc1ccc(N2C(=O)/C(=C/c3ccc(CN(CCC#N)S(C)(=O)=O)o3)C(=O)NC2=S)cc1,-,-,?,22µM,-
NCCc1c[nH]c2ccc(OCc3ccccc3)cc12,-,-,-,-,13µM[quencher]
O=C1NC(=O)N(CCc2ccc(F)cc2)C(=O)/C1=C/c1ccco1,-,-,?,10µM,?
CN(C)C1C(=O)C(C(N)=O)C(=O)C2(O)C(=O)C3C(=O)c4c(O)cccc4C(C)(O)C3C(O)C12 (stereo unspecified),28µM[quencher],-,20µM,4.5µM,?
CN1CCC(OC(=O)Cc2ccccc2)CC1,-,-,-,-,-
CCOP(=S)(OCC)Oc1ccc(S(C)=O)cc1 (stereo unspecified),-,-,.,.,.
C=CCN1C(=O)/C(=C/c2cccs2)C(=O)NC1=S,-,-,-,?,?
Nc1c(C(=O)Nc2ccc(Cl)cc2)sc2nc3c(cc12)N1CCC3CC1,?,-,-,?,?
O=C1NC(=O)N(Cc2ccc(F)cc2)C(=O)/C1=C\c1ccc(N2CCCC2)cc1,-,-,-,25µM,-
NC(Cc1cc(O)c(O)cc1O)C(=O)O (stereo unspecified),11µM[quencher],-,?,14µM,?
COc1ccc(CN2C(=O)NC(=O)/C(=C/c3ccc([N+](=O)[O-])s3)C2=O)cc1,-,-,25µM,7.9µM,?
O=c1c(O)c(-c2ccc(O)c(O)c2)oc2c(O)c(O)cc(O)c12,-,-,7.9µM,3.5µM,?
CCC1(C)CC(C(N)=S)CCO1 (stereo unspecified),-,-,?,13µM,-
C=C1C(=O)O[C@@H]2C[C@@H](C)[C@@H]3C=CC(=O)[C@@]3(C)[C@@H](O)[C@H]12,-,-,4µM,3.5µM,8.9µM![quencher]
O=P(Oc1ccccc1)(Oc1ccccc1)Oc1ccccc1,-,-,.,.,.
CCN(CC)c1ccc(CC2C(=O)N(C)C(=O)N(C)C2=O)cc1,?,?,?,?,25µM[fluorescent]
CS(=O)(=O)c1ncc(Cl)c(C(=O)Nc2c(C(=O)Nc3ccccc3)oc3ccccc23)n1,-,-,-,8.9µM,-
COc1ccc2c(c1)CC1(CN2C)C(=O)NC(=O)N(CCc2ccccc2)C1=O (stereo unspecified),-,-,?,?,-
SMILES,TR SRC2 fluor cs,TRb SRC2 PPI,Tau fibril FP,Tau ThT inhib,Tau fluor counter
O=C1NC(=S)N(Cc2ccco2)C(=O)/C1=C\c1cccs1,?,?,?,13µM,?
CC[C@H]1CCCC(O[C@H]2CC[C@H](N(C)C)[C@@H](C)O2)[C@@H](C)C(=O)C2=C[C@@H]3[C@@H](C=C[C@@H]4C[C@@H](O[C@@H]5O[C@@H](C)[C@H](OC)[C@@H](OC)[C@H]5OC)C[C@@H]34)[C@@H]2CC(=O)O1 (stereo partly specified),-,-,.,.,.
C=CCSc1nc2c(c(-c3ccsc3)c1C#N)CN(C)CC2,-,-,?,14µM,20µM[quencher]
Nc1c(Cl)c(F)nc(OCC(=O)O)c1Cl,-,-,.,.,.
Oc1ccc(Cl)cc1Cc1cc(Cl)ccc1O,-,-,?,?,11µM[quencher]
COCC(=O)N(c1c(C)cccc1C)N1CCOC1=O,-,-,.,.,.
Cc1cc(OC(=O)N(C)C)n(-c2ccccc2)n1,-,-,-,-,-
N#CCNC(=O)c1cnccc1C(F)(F)F,-,-,.,.,.
O=C1NC(=O)C(=Cc2ccc(N3CCN(C(=O)c4ccccc4)CC3)c([N+](=O)[O-])c2)C(=O)N1,-,-,-,11µM,-
COC(=O)NS(=O)(=O)c1ccc(N)cc1,-,-,.,.,.
O=C1NCCN1Cc1ccc(Cl)nc1,-,-,.,.,.
CN(C)C1C(=O)C(C(N)=O)=C(O)[C@@]2(O)C(=O)C3=C(O)c4c(O)cccc4[C@](C)(O)C3C(O)C12 (stereo partly specified),-,-,?,?,?
CC(C)c1ccc(N2C(=O)NC(=O)/C(=C\C=C\c3ccco3)C2=O)cc1,-,-,?,?,-
Cn1cc(-c2ccccc2)c(=O)c(-c2cccc(C(F)(F)F)c2)c1,-,-,.,.,.
CCCOC(=O)c1cc2c(cn1)[nH]c1ccccc12,-,-,-,?,?
CCN1C(=O)C(=C/C=C/c2ccco2)C(=O)N(CC)C1=S,28µM[fluorescent],?,?,16µM,-
O=C1NC(=O)N(Cc2ccc(F)cc2)C(=O)/C1=C\c1ccc([N+](=O)[O-])s1,-,-,0.35µM,.,?
CON=C(C(=O)OC)c1ccccc1CO/N=C(\C)c1cccc(C(F)(F)F)c1,-,-,.,.,.
O=C(OC1CCN(CCCl)CC1)C(c1ccccc1)c1ccccc1,-,35µM,-,?,-
CN(C)c1ccc(/C=C/c2cc[n+](C)c3ccccc23)cc1,-,-,-,-,-
Brc1ccc2[nH]cc(/C=N/N3CCCCC3)c2c1,-,-,-,?,11µM[quencher]
Cc1cccc(N2C(=O)CSC23C(=O)N(CC(=O)Nc2cccc(Cl)c2)c2ccccc23)c1 (stereo unspecified),-,-,25µM,-,?
CCn1nc(-c2cccs2)nc2c(=O)n(C)c(=O)nc1-2,-,?,?,18µM,-
CCOP(=S)(OCC)SCn1nnc2ccccc2c1=O,-,-,.,.,.
CN(C)c1ccc(/C=C2/C(=O)NC(=O)N(Cc3ccco3)C2=O)cc1,-,-,-,?,-
SMILES,TR SRC2 fluor cs,TRb SRC2 PPI,Tau fibril FP,Tau ThT inhib,Tau fluor counter
COC(=O)C1C(O)C(C)C(O)C(C)/C=C\C=C(/C)C(=O)Nc2c(C)c(OC(C)=O)c3c(c2O)C(=O)C(C)=C2OCOC(=C23)/C(C)=C/C(C)(O)C(O)C(C)C1O (stereo unspecified),-,-,?,32µM,?
CCCCC(CC)COC(=O)Cl (stereo unspecified),-,-,.,.,.
CCCCC/C=C\C/C=C\C/C=C\C/C=C\CCCC(=O)O,-,-,?,28µM!,?
O=C1CC(N2CC=C(c3ccc(F)cc3)CC2)C(=O)N1c1ccc(F)cc1 (stereo unspecified),-,-,?,32µM,?
COCCCOc1ccnc(CS(=O)c2nc3ccccc3[nH]2)c1C (stereo unspecified),-,-,?,10µM,-
Cc1ccc(/C=C2\C(=O)NC(=S)N(c3ccccc3F)C2=O)s1,-,-,-,18µM,?
